The values below come from PubChem BioAssay (EPA / NIEHS).

Each structure is given as a SMILES string. Inconclusive results are not listed. Calls of active or inactive are those of the source. How the source made its calls: active means hit-call score of the fitted dose curve at least 0.9, where 1 is the maximum; inconclusive means response in the unintended direction; inactive means score below 0.9.

Sequence of Estrogen receptor (Homo sapiens) (P03372 whole entry, looked up): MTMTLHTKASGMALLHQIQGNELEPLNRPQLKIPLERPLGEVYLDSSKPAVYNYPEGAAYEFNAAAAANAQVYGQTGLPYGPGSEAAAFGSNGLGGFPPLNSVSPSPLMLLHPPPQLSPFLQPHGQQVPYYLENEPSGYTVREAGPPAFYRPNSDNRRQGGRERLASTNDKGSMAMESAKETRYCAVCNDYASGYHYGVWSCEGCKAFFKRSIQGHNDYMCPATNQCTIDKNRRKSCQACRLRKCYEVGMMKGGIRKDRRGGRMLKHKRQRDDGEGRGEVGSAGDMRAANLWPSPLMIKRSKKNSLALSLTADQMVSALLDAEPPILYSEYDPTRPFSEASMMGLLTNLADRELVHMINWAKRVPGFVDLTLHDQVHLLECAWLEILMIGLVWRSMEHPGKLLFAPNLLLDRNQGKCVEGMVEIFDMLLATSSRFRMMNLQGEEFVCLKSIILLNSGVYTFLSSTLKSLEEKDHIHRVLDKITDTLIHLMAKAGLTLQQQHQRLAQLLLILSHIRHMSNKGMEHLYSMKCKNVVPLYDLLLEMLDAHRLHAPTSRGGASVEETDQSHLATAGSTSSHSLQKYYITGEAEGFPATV

The experiment concerns the target Estrogen receptor (Homo sapiens) (UniProt P03372). The experiment is described as follows: NVS_NR_hER: NovaScreen (NVS) Nuclear Receptor Binding Assay for human Estrogen Receptor (ER) (AID 2283348). How it is done:
NVS_NR_hER is a biochemical, single-readout assay that uses extracted gene-proteins from MCF7 in a cell-free assay. Measurements were taken 18 hours after chemical dosing in a 96-well plate.NVS_NR_hER is one of one assay component(s) measured or calculated from the NVS_NR_hER assay. It is designed to make measurements of radioligand binding, a form of binding reporter, as detected with scintillation counting signals by Lysate-based radiodetection technology.Data from the assay component NVS_NR_hER was analyzed into 1 assay endpoint. This assay endpoint, NVS_NR_hER, was analyzed in the positive analysis fitting direction relative to DMSO as the negative control and baseline of activity. Using a type of binding reporter, loss-of-signal activity can be used to understand changes in the binding as they relate to the gene ESR1. Furthermore, this assay endpoint can be referred to as a primary readout, because the performed assay has only produced 1 assay endpoint. To generalize the intended target to other relatable targets, this assay endpoint is annotated to the nuclear receptor intended target family, where the subfamily is steroidal.
Binding assays used specific radioligands (tritiated, iodinated) with non-radioactive competitive displacement ligands in agonist or antagonist protocols (as indicated) and various reference compounds and inhibitors to titrate specific binding to receptors and transporters. Most enzyme assays (CYPs, kinases, phosphatases, proteases, HDACs) used recombinant protein and specific substrates (fluorescence mostly, some colorimetric and radioactive) and inhibitors, followed by a biochemical separation of substrate and product. All assays for the biochemical HTS were initially run in duplicate at a single concentration (10 uM for CYP450 assays and 25 uM for all others). […] Each assay was run with positive and negative controls, and concurrent controls on every plate. The follow-up (secondary) screen tested active chemical-pairs in concentration series, as well as a few additional assays not tested in the primary screen, some selected negative inactives, and several cases re-run in the concentration series for confirmatory purposes.
Take `COC(=O)c1ccc(O)cc1`: the call was inactive.
On the same count and under the same terms, the value for `C[Si]1(C)O[Si](C)(C)O[Si](C)(C)O[Si](C)(C)O1` was “inactive”.
Same read-out and setting: next, `O=C(O)Cc1ccccc1Nc1c(Cl)cccc1Cl`: “inactive”; `COc1ccc(S(=O)(=O)N2C(=O)[C@@](c3ccccc3OC)(N3C[C@H](O)C[C@H]3C(=O)N(C)C)c3cc(Cl)ccc32)c(OC)c1`: “inactive”.
One may read the AC50 as the concentration at which the activity in the assay is half-maximal. Regarding `COc1cc(C=O)ccc1O`, the AC50 was 38.6 µM (active).
As for `COc1ccc2c(c1)c(CC(=O)O)c(C)n2C(=O)c1ccc(Cl)cc1`, the outcome was inactive.
The same measure, in the same setting: the value for `CC(=O)C(C)=CC1C(C)=CCCC1(C)C` (stereo not given) was “inactive”.
Turning to `Cc1cccc(Nc2cc(Cl)nc(SCC(=O)O)n2)c1C`, the outcome was inactive.
For the molecule `CC1=C(/C=C/C(C)=C/C=C/C(C)=C/CO)C(C)(C)CCC1`, the outcome was inactive.
The same measure, in the same setting: next, `O=c1c(O)c(-c2ccc(O)c(O)c2)oc2cc(O)cc(O)c12`: “inactive”.
For the molecule `C=CCOC(=O)c1ccccc1C(=O)OCC=C`, the AC50 was 41.4 µM (active).
As for `CCCCC(CC)COC(=O)CC(C(=O)OCC(CC)CCCC)S(=O)(=O)O` (stereo not given), the molecule was called inactive.
On the same count and under the same terms, next, `CCOC(=O)CCC(=O)OCC`: “inactive”; `Oc1ccc2c(c1)OC[C@@H](N1CCC(O)(c3ccc(F)cc3)CC1)[C@H]2O`: “inactive”.
For `CCCc1cc(=O)[nH]c(=S)[nH]1`, the AC50 was 11.2 µM (active).
As for `CC=Cc1ccc(O)c(OC)c1`, the call was inactive.
Still for that read-out and setting: the value for `C[C@]12C=CC(=O)C=C1CC[C@@H]1[C@@H]2C(=O)C[C@@]2(C)[C@H]1CC[C@]2(O)C(=O)CO` was “inactive”.
The same measure, in the same setting: next, `CCCCCCC(=O)OCC`: “inactive”.
For `CCOc1ccc2c(c1)C(C)=CC(C)(C)N2`, the AC50 is 39.2 µM (active).
`CC(C)(C)c1cc(O)c(C(C)(C)C)cc1O`: the result was inactive.
In the case of `CCCCCCCCCCCCCCCCCC(=O)O`, the AC50 was 17.2 µM (active).
With `Nc1ccc2c(c1)C(=O)c1ccccc1C2=O`, the outcome was inactive.
On to `Cc1oc(-c2ccccc2)nc1CCOc1cccc2c1ccn2CCC(=O)O`, for which the molecule was called inactive.
For the molecule `Cc1nc(-c2ccc3c(c2)CCN(CCC2CCC(NC(=O)/C=C/c4ccc(F)cc4)CC2)CC3)no1` (stereo not given), the molecule was called inactive.
The same measure, in the same setting: the value for `C=CCc1ccc(O)c(OC)c1` was “inactive”.
